Assay results from PubChem BioAssay (Tox21).
Results filed as inconclusive are left out. The source made the active and inactive calls. Unless noted, the call rests on the fitted dose curve; in most records, active means well fitted curve in the direction sought with a large enough effect in the repeat runs; inconclusive means weak or mixed curves; inactive means no such curve, though single readings can be large; an effect the other way counts as inactive or inconclusive.

Experiments:
[1] = qHTS assay to identify small molecule agonists of the vitamin D receptor (VDR) signaling pathway - cell viability counter screen (AID 743224); further: nearly all actives have a fitted effect of over 50% in size; further: potency means the concentration at half of the fitted maximal effect
Procedure, shortened: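 Compounds were pin-transferred onto VDR-bla cells plated 4 h earlier; following 16 h incubation at 37C, cell viability was quantified by CellTiter-Glo luminescence after 30 min at room temperature.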

[2] = qHTS assay to identify small molecule agonists of the NFkB signaling pathway - cell viability counter screen (AID 1159515; calls by dose curve; further: series mostly up to about 61 µM; on the % scale 0 is the no-effect control and ±100 the full control effect; nearly all actives have a fitted effect of over 55% in size)
Procedure, shortened: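 Parallel cytotoxicity counter screen in ME-180 cells carrying an NFkB-response-element beta-lactamase reporter, 2,000 cells/well. Compound exposure lasted 5 hr at 37 C, 5% CO2. Cell viability was quantified by CellTiter-Glo luminescence.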

[3] = qHTS assay to identify small molecule agonists of the endoplasmic reticulum stress response signaling pathway - cell viability counter screen (AID 1159517; calls by dose curve;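 further: HeLa cells carrying an ER stress response element beta-lactamase reporter; series mostly up to about 61 µM; on the % scale 0 is the no-effect control and ±100 the full control effect; nearly all actives have a fitted effect of over 50% in size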)
Procedure, shortened: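 After overnight attachment, ESRE-bla HeLa cells were treated with Tox21 library compounds for 5 hr. CellTiter-Glo luminescence, read 30 min post-addition at room temperature, reported viability.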

[4] = qHTS assay to identify small molecule antagonists of the retinoid-related orphan receptor gamma (ROR-gamma) signaling pathway - cell viability counter screen (AID 1159520); further: on the % scale 0 is the no-effect control and ±100 the full control effect; nearly all actives have a fitted effect of over 50% in size
Procedure, shortened: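 Cytotoxicity was read from cellular ATP (CellTiter-Glo luminescence) after 16 hr at 37 C with 1 uM doxycycline induction. The inducer was added 2 hr after compound transfer to Tet-on ROR gamma CHO cells.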

[5] = target: Nuclear receptor ROR-gamma (Homo sapiens) (UniProt P51449); test: qHTS assay to identify small molecule antagonists of the retinoid-related orphan receptor gamma (ROR-gamma) signaling pathway (AID 1159521; further: nearly all actives have a fitted effect of over 50% in size; further: potency means the concentration at half of the fitted maximal effect)
Procedure, shortened: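 CHO cells expressing RORγ under a TET-on promoter, luciferase under RORE control. Dox 1 uM final, 16 h; compounds added 2 h prior. Luminescence decrease measured.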

[6] = qHTS assay to identify small molecule agonists of the AP-1 signaling pathway - cell viability counter screen (AID 1159525; calls by dose curve; further: nearly all actives have a fitted effect of over 55% in size)
Procedure, shortened: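 Intracellular ATP by Cell Titer Glo luminescence (30 min, RT) in the same ME-180 AP-1-bla wells after the 5 h compound exposure at 37 °C. Normalised to tetra n-octyl ammonium bromide and DMSO controls.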

[7] = qHTS assay to identify small molecule agonists of the AP-1 signaling pathway (AID 1159526; calls by dose curve; further: on the % scale 0 is the no-effect control and ±100 the full control effect)
[8] = target: Retinoic acid receptor RXR-alpha (Homo sapiens) (UniProt P19793); test: qHTS assay to identify small molecule agonists of the RXR signaling pathway (AID 1159527; calls by dose curve; further: on the % scale 0 is the no-effect control and ±100 the full control effect; nearly all actives have a fitted effect of over 35% in size)
Sequence of Retinoic acid receptor RXR-alpha (Homo sapiens) (P19793 whole entry, looked up): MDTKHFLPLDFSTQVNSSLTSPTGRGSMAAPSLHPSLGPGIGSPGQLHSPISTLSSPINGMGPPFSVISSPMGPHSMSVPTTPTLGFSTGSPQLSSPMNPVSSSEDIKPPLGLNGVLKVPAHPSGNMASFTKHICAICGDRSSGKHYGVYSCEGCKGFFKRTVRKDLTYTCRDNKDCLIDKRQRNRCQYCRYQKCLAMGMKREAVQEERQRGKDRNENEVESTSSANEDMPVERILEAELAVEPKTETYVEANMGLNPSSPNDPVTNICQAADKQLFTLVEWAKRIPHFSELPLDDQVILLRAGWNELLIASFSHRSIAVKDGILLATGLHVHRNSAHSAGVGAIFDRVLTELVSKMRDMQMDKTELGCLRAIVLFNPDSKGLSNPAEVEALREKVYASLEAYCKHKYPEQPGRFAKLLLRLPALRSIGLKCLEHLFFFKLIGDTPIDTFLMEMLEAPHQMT
Procedure, shortened: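 Beta-lactamase reporter assay, agonist format. Engineered HEK 293T line, charcoal-stripped FBS at 2%, overnight (16 hr) exposure, fluorescence at 460 and 530 nm after 405 nm excitation.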

[9] = qHTS assay to identify small molecule agonists of the RXR signaling pathway - cell viability counter screen (AID 1159529); further: nearly all actives have a fitted effect of over 50% in size; further: potency means the concentration at half of the fitted maximal effect
Procedure, shortened: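 Same-well viability check after the LiveBLAzer FRET read: CellTiter-Glo added, luminescence measured after 30 min at room temperature. Reporter HEK 293T cells had been treated with compounds for 16 hr following a 5 hr preincubation.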

[10] = qHTS assay to identify small molecule antagonists of the retinoid acid receptor (RAR) signaling pathway - cell viability counter screen (AID 1159551); further: on the % scale 0 is the no-effect control and ±100 the full control effect; nearly all actives have a fitted effect of over 35% in size
Procedure, shortened: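 ATP-based viability, C3RL4 cells, 6 h at 37 C with 1 uM final retinol co-added after compound; luminescence read 30 min post CellTiter-Glo, RT.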

[11] = qHTS assay to identify small molecule antagonists of the retinoic acid receptor (RAR) signaling pathway (AID 1159552)
Procedure, shortened: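 Readout: luciferase luminescence, 30 min post-reagent at RT. Setup: C3RL4 RARE reporter cells, compounds plus retinol 1 uM final, 6 hr incubation at 37 C and 5% CO2.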

[12] = qHTS assay to identify small molecule agonists of the retinoic acid receptor (RAR) signaling pathway (AID 1159553); further: on the % scale 0 is the no-effect control and ±100 the full control effect
Procedure, shortened: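 Quantitative high-throughput format: the Tox21 10K library was tested on C3RL4 RARE-luciferase cells for 6 hr at 37 C and 5% CO2, with luminescence measured after a 30 min room-temperature reagent step.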

[13] = qHTS assay to identify small molecule antagonists of the vitamin D receptor (VDR) signaling pathway - cell viability counter screen (AID 743225); further: nearly all actives have a fitted effect of over 50% in size; further: potency means the concentration at half of the fitted maximal effect
Procedure, shortened: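 Luminescent cell viability (CellTiter-Glo) in VDR-bla HEK 293T cells after 16 h compound exposure at 37C in the presence of 3 nM final 1-alpha,25-dihydroxy vitamin D3.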

[14] = qHTS assay to identify small molecule agonists of the endoplasmic reticulum stress response signaling pathway (AID 1159516; active means well fitted activation curve with a large enough effect in the signal ratio in the repeat runs, not every such curve was filed as active; the % refers to the signal ratio; further: on the % scale 0 is the no-effect control and ±100 the full control effect)
Procedure, shortened: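 Using a HeLa line with an ESRE-driven beta-lactamase gene, agonist activity was measured by FRET substrate fluorescence (460 and 530 nm emission) after cells were treated with compounds for 5 hr at 37 C and 5% CO2.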

[15] = qHTS assay to identify small molecule antagonists of the estrogen related receptor (ERR) signaling pathway - cell viability counter screen (AID 1224818);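 further: series mostly up to about 46 µM; viability measured after 17.5 h of compound exposure; on the % scale 0 is the no-effect control and ±100 the full control effect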
Procedure, shortened: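 Quantitative high-throughput viability counter screen in ERR cells. Compounds (DMSO) incubated 17.5 h at 37 C; read-out was CellTiter-Fluor fluorescence.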

[16] = qHTS assay to identify small molecule antagonists of the estrogen related receptor signaling pathway with the pleiotropic PPARgamma coactivator (PGC) cell viability counter screen (AID 1224822)
Procedure, shortened: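 Cytotoxicity in the PGC/ERR cell line is assessed with CellTiter-Fluor, read as fluorescence intensity 30 min after reagent addition, following 17.5 h compound treatment at 37 C.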

[17] = qHTS assay to identify small molecule antagonists of the estrogen related receptor (ERR) signaling pathway (AID 1224819)
Procedure, shortened: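 ERR reporter cell line (NTP) plated at 2,000 cells/well, settled 6 h at 37C/5% CO2, then exposed to LOPAC compounds for 18 h at 37C. One-Glo luciferase luminescence read after 30 min at room temperature.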

[18] = qHTS assay to identify small molecule agonists of the estrogen related receptor (ERR) signaling pathway (AID 1224820); further: on the % scale 0 is the no-effect control and ±100 the full control effect
Procedure, shortened: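 Luminescence readout (One-Glo, 30 min RT) from NTP-supplied ERR cell line exposed to compounds for 18 h at 37 C. Cells seeded 2,000 per well and pre-incubated 6 h before pin-tool compound transfer.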

[19] = test system: estrogen-related receptor alpha (ERRalpha) with PGC-1alpha coactivator, human; test: qHTS assay to identify small molecule antagonists of the estrogen related receptor signaling pathway with the pleiotropic PPARgamma coactivator (PGC) (AID 1224821; calls by dose curve)
Procedure, shortened: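 PGC/ERR reporter cells; 6 h pre-incubation 37 C/5% CO2; pin-tool compound in DMSO, 18 h 37 C; One-Glo added, 30 min RT; luminescence read. qHTS antagonist mode.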

N[C@@H](C(=O)N[C@@H]1C(=O)N2C(C(=O)O)=C(Cl)CS[C@H]12)c1ccccc1
inactive: activity change, negative = cytotoxicity [1] 12.3% [at 13.2 µM] | activity, negative = cytotoxic [2] 6.68% [at 6.95 µM] | activity change, negative = cytotoxicity [3] 11.8% [at 6.95 µM] | activity, negative = cytotoxicity [4] 0.217% [at 8.39 µM] | activity change, negative = inhibition [5] 46.6% [at 8.39 µM] | viability change, negative = cytotoxic [6] 3.61% [at 6.97 µM] | activation [7] 0.719% [at 6.97 µM] | activation [8] 3.92% [at 6.98 µM] | activity change, negative = cytotoxicity [9] 16.6% [at 6.97 µM] | activity change, negative = cytotoxicity [10] 2.73% [at 8.39 µM] | activity, negative = inhibition [11] -6.75% [at 8.39 µM] | activation [12] 0.152% [at 8.36 µM]

CC(C)(C)NCCNC(C)(C)C
inactive: Potency [1] | Potency [13] | outcome [2] | outcome [14] | outcome [3] | outcome [4] | Potency [5] | Potency [6] | outcome [7] | Potency [8] | Potency [9] | outcome [10] | Potency [12]

CCOC(=O)CC(C)=O
inactive: Potency [1] | Potency [13] | outcome [2] | outcome [14] | outcome [3] | outcome [4] | Potency [6] | outcome [7] | Potency [8] | Potency [9] | outcome [10] | Potency [11] | Potency [12]

Nc1nc2c(ncn2COC(CO)CO)c(=O)[nH]1
inactive: Potency [1] | Potency [13] | outcome [2] | outcome [14] | outcome [3] | outcome [4] | Potency [5] | Potency [6] | outcome [7] | Potency [9] | outcome [10] | Potency [11] | Potency [12] | outcome [15] | outcome [16]

N[C@H]1CN(c2c(F)cc3c(=O)c(C(=O)O)cn(C4C[C@H]4F)c3c2Cl)CC12CC2 (stereo partly drawn)
inactive: Potency [1] | Potency [13] | outcome [2] | outcome [14] | outcome [3] | outcome [4] | Potency [5] | Potency [6] | outcome [7] | Potency [8] | Potency [9] | outcome [10] | Potency [12]

CC(C)(O)C(=O)c1ccccc1
inactive: Potency [1] | Potency [13] | outcome [2] | outcome [14] | outcome [3] | outcome [4] | Potency [5] | Potency [6] | outcome [7] | Potency [8] | Potency [9] | outcome [10] | Potency [11] | Potency [12]

CN(C)CCCN1c2ccccc2CCc2ccc(Cl)cc21
active: Potency [1] 43.6 µM | Potency [13] 38.9 µM | Potency [5] 19.3 µM | Potency [9] 38.9 µM
inactive: outcome [2] | outcome [14] | outcome [3] | outcome [4] | Potency [6] | Potency [8] | outcome [10] | outcome [17] | outcome [18] | outcome [19]

COc1cc(C(=O)N2CCCCCCC2)cc(OC)c1OC
inactive: Potency [1] | Potency [13] | outcome [2] | outcome [14] | outcome [3] | outcome [4] | Potency [5] | Potency [6] | outcome [7] | Potency [9] | outcome [10] | Potency [12]

NC(CSCC(=O)O)C(=O)O (stereo not drawn)
inactive: Potency [1] | outcome [2] | outcome [14] | outcome [3] | outcome [4] | Potency [5] | Potency [6] | outcome [7] | Potency [8] | Potency [9] | outcome [10] | Potency [12]
